From PubChem BioAssay (NCATS)
Records with an inconclusive call do not appear. Entries that show only a call come without a potency. Active and inactive are the calls of the source. Calls come from the whole dose curve; as a rule, active = well fitted inhibition curve with a large enough effect; inconclusive = small, poorly fitted or top-dose-only effect; inactive = no such curve, though single readings can be large or run the other way.

Molecular target: N-terminal Xaa-Pro-Lys N-methyltransferase 1 (Homo sapiens) (UniProt Q9BV86)
Experiment: qHTS Assay for Inhibitors of N-terminal methyltransferase 1 (NTMT1): LOPAC validation of the NTMT1 SAHH-coupled ThioGlo3 Assay (AID 1347143); note: nearly all actives have a fitted effect of over 70% in size
Conditions: recombinant NTMT1, SAHH-coupled ThioGlo3 fluorescence; series mostly up to 114 µM
Method in brief: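 Fluorescence read-out (excitation 340nm, emission 450nm) of SAH-derived thiol, measured via SAHH coupling and ThioGlo3, taken immediately and after a 30 min room-temperature reaction, then normalized to the background read. Enzyme: NTMT1 at 125nM; cofactor SAM 100uM in the added reagent.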
Potency is the fitted concentration of half-maximal effect.

Sequence of N-terminal Xaa-Pro-Lys N-methyltransferase 1 (Homo sapiens) (Q9BV86 whole entry, looked up): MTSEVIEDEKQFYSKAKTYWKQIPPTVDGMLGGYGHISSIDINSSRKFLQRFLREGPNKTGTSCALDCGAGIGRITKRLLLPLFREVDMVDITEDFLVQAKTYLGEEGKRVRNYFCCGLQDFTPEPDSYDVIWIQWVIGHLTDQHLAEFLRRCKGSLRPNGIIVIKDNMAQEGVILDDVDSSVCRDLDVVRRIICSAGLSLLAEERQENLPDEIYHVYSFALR

Question: For `CN1C2CCC1CC(OC(c1ccccc1)c1ccccc1N)C2` (stereo unspecified), which Potency is on record?
Answer: inactive

Question: How did the Potency turn out when `O=C1/C(=C/c2ccccc2)C[C@@]2(O)[C@H]3Cc4ccc(O)c5c4[C@@]2(CCN3CC2CC2)[C@H]1O5` was run?
Answer: 50.1 µM (active)

Question: For `CC(C)CC(NP(=O)(O)O[C@@H]1O[C@@H](C)[C@H](O)[C@@H](O)[C@H]1O)C(=O)NC(Cc1c[nH]c2ccccc12)C(=O)O` (stereo partly specified), which Potency is on record?
Answer: inactive

Question: Which Potency does the source give for `CC(C)(O)[C@@H]1[C@H]2OC(=O)[C@@H]1[C@]1(O)C[C@H]3O[C@]34C(=O)O[C@H]2[C@]14C` (tested in a mixture with another compound) here?
Answer: inactive

Question: How did the Potency turn out when `CN(N=O)c1ccc(O)c(O)c1` was run?
Answer: 35.5 µM (active)

Question: `CCCN(CCC)CCc1ccc(O)c(O)c1` was tested. Which Potency did it give?
Answer: inactive

Question: With `NC(=O)COc1c(F)cc(SCCNS(=O)(=O)c2ccccc2)cc1F` as the compound, how does the Potency read?
Answer: inactive

Question: How did the Potency turn out when `CC(N)[C@H](O)c1ccc(O)c(O)c1` (stereo partly specified) was run?
Answer: 50.1 µM (active)

Question: How did the Potency turn out when `CC1(C(=O)O)C2CCC(O2)C1(C)C(=O)O` (stereo unspecified) was run?
Answer: inactive

Question: Which Potency does the source give for `CCn1cnc2c(Nc3cccc(Cl)c3)nc(N[C@@H]3CCCC[C@@H]3N)nc21` here?
Answer: 8.91 µM (active)

Question: How did the Potency turn out when `CNc1ccc2oc(C[C@H]3O[C@@]4(CC[C@H]3C)O[C@H]([C@H](C)C(=O)c3ccc[nH]3)[C@H](C)C[C@H]4C)nc2c1C(=O)O` was run?
Answer: 56.2 µM (active)

Question: For `NC(N)=NOCC[C@H](N)C(=O)O`, which Potency is on record?
Answer: inactive

Question: With `NC(=O)CI` as the compound, how does the Potency read?
Answer: 20 µM (active)

Question: `NC(C(=O)O)c1cc(=O)[nH]o1` (stereo unspecified) was tested. Which Potency did it give?
Answer: inactive

Question: How did the Potency turn out when `CCCCCCCCCCCCCC(=O)O[C@@H]1[C@@H](C)[C@@]2(O)[C@@H](C=C(CO)C[C@@]3(O)C(=O)C(C)=C[C@@H]23)C2C(C)(C)[C@@]21OC(C)=O` (stereo partly specified) was run?
Answer: inactive

Question: Which Potency does the source give for `O=P(O)(O)C(Cl)(Cl)P(=O)(O)O` here?
Answer: inactive

Question: With `NCCc1c[nH]c2ccc(C(N)=O)cc12` as the compound, how does the Potency read?
Answer: inactive

Question: `CCNC(=O)[C@H]1O[C@@H](n2cnc3c(N)ncnc32)[C@H](O)C1O` (stereo partly specified) was tested. Which Potency did it give?
Answer: inactive

Question: For `CCN1C[C@@]2(COC)C3[C@@H](OC)C4[C@H]1C3([C@@H]1C[C@@]3(O)[C@H](OC(=O)c5ccccc5)[C@@H]1[C@]4(OC(C)=O)[C@@H](O)[C@@H]3OC)[C@H](OC)C[C@H]2O`, which Potency is on record?
Answer: inactive

Question: Which Potency does the source give for `CC1OC1P(=O)(O)O` (stereo unspecified) here?
Answer: inactive

Question: For `C[N+](C)(C)CC#CCN1CCCC1=O`, which Potency is on record?
Answer: 28.2 µM (active)

Question: Which Potency does the source give for `CN1CC[C@@]2(C)c3cc(O)ccc3N(C)C12` (stereo partly specified) here?
Answer: 44.7 µM (active)

Question: `NNC(=O)c1ccc(O)cc1` was tested. Which Potency did it give?
Answer: inactive

Question: Which Potency does the source give for `N#C/C(=C/c1ccc(O)c(O)c1)C(N)=S` here?
Answer: 44.7 µM (active)

Question: Which Potency does the source give for `COc1ccc(CNC(=O)/C=C/c2ccc3[nH]cc(CCN(C)C)c3c2)cc1` here?
Answer: inactive

Question: How did the Potency turn out when `CCN(CC)c1ncnc2c1ncn2[C@@H]1O[C@H](COP(=O)(O)OP(=O)(O)C(Br)(Br)P(=O)(O)O)[C@@H](O)[C@H]1O` was run?
Answer: inactive

Question: For `C[C@]12Cc3cn4c(nc3C=C1CCC1C2CC[C@@]2(C)[C@H]1CC[C@@]2(O)C#N)nc1ccccc14` (stereo partly specified), which Potency is on record?
Answer: inactive

Question: `O=c1ccc2[nH]cc(C3=CCNCC3)c2[nH]1` was tested. Which Potency did it give?
Answer: 56.2 µM (active)

Question: For `C[N+]1(C)CCC(OC(=O)C(c2ccccc2)c2ccccc2)CC1`, which Potency is on record?
Answer: 63.1 µM (active)

Question: For `Nc1ncnc2c1ncn2[C@@H]1O[C@H](COP(=O)(O)CP(=O)(O)OP(=O)(O)O)C(O)[C@H]1O` (stereo partly specified), which Potency is on record?
Answer: inactive

Question: With `O=[N+]([O-])c1cc(O)c(O)c([N+](=O)[O-])c1` as the compound, how does the Potency read?
Answer: 44.7 µM (active)
